Bioassay records: PubChem, National Center for Advancing Translational Sciences (NCATS)
Shown are actives, neighbours in structure and some others; about 7.4% of the full set was active somewhere.
NIH3T3 tox: kills NIH 3T3 cells | NIH 3T3 viability, CellTiter-Glo ATP luminescence, 48-72 h | Potency, µM (top dose mostly 96.7 µM), for inactives: at the highest dose activity change, negative = cytotoxicity, usual class: inhibitors | hit rate 4.3% among 94,000 | AID 1345082; also: % is scaled to controls: 0 for no effect and ±100 for the full control effect; nearly all actives have a fitted effect of over 55% in size
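Cytotoxicity is measured as loss of cellular ATP: NIH 3T3 cells (400/well) are exposed to compound for 48 or 72 hr at 37 °C, then CellTiter-Glo luminescence is imaged after 10 min at room temperature.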
HEK293 tox: kills HEK 293 cells; HEK 293 viability, ATP luminescence (CellTiter-Glo), 48-72 h; Potency, µM (highest dose often 115 µM), for inactives: at the highest dose activity change, negative = cytotoxicity, hits mostly inhibitors; hit rate 6.6% among 94,000; AID 1345083; also: % is scaled to controls: 0 for no effect and ±100 for the full control effect; nearly all actives have a fitted effect of over 60% in size
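Luminescence from cellular ATP, measured with CellTiter-Glo, indicates HEK 293 viability. Cells plated at 250 cells/well are treated with compound for 48 or 72 hr at 37 degree Celsius before reagent addition.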
SNCA expr inhib: SNCA gene expression inhibition; hit rate 0.17% among 140,000; HEK-293 SNCA-luciferase knock-in, luminescence, 24 h; Potency, µM (top dose mostly 57.2 µM), for the others: top-dose activity change, negative = inhibition, actives largely listed as inhibitors;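 also: plate controls were DMSO cells for no effect and cell-free wells for full effect; nearly all actives have a fitted effect of over 45% in size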
NPR1 antag: blocks ANP-stimulated signaling of human Npr1 receptor | HEK293 hNpr1 GloSensor cGMP, ANP-stimulated luminescence | Potency, µM (series often up to 46.3 µM), inactives show at the top dose activity change, negative = inhibition, actives largely listed as inhibitors | hit rate 1.6% among 76,000 | AID 1347048; calls by dose curve; also: % is scaled to controls: 0 for no effect and ±100 for the full control effect; nearly all actives have a fitted effect of over 60% in size
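HEK293 cells stably expressing human Npr1 and cGMP GloSensor pGS-40F, loaded 2 h with 2% GloSensor reagent, given compound 30 min at room temperature. Luminescence read before and 20 min after 0.1 nM hNppA.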
HEK293 viab: reduces viability of HEK-293 SNCA reporter cells. Potency, µM (series often up to 57.1 µM), inactives show top-dose activity change, negative = cytotoxicity, hits mostly cytotoxic. HEK-293-SNCA-luc viability, GF-AFC fluorescence, 24 h. hit rate 0.12% among 150,000;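 also: 0% = DMSO-treated cells and -100% = medium-only wells without cells; nearly all actives have a fitted effect of over 30% in size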
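Cytotoxicity counterscreen: after 24 h compound treatment of genome-edited SNCA-luciferase HEK-293 cells, live-cell protease substrate GF-AFC read by fluorescence after 30 min; activity scaled between DMSO (0%) and medium-only (-100%), curves Hill-fitted.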
Luciferase inh: blocks purified firefly luciferase enzyme activity | purified P. pyralis luciferase, luminescence, biochemical | Potency, µM (top dose mostly 115 µM), most hits filed as inhibitors | hit rate 2.5% among 76,000; also: % is scaled to controls: 0 for no effect and ±100 for the full control effect; nearly all actives have a fitted effect of over 65% in size
Target sequence (P08659 whole entry, looked up): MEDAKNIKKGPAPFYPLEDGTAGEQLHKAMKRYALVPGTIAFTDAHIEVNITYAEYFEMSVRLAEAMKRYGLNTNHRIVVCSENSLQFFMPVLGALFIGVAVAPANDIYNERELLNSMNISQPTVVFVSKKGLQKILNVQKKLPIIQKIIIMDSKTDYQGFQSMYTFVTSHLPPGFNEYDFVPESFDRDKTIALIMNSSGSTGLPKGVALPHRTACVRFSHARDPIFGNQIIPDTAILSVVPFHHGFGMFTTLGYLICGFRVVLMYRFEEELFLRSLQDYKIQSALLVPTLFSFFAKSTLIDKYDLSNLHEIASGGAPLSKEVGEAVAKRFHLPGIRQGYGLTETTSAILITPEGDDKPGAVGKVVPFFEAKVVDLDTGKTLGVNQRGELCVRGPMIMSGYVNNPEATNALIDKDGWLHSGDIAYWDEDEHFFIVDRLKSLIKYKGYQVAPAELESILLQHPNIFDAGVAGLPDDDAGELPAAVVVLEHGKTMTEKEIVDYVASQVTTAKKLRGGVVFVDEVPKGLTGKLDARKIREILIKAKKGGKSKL
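FLuc 10nM, D-luciferin 10uM, ATP 10uM, Mg acetate 10mM, Tris acetate pH 7.5, Tween/BSA; cpd qHTS; enzyme added last; CCD luminescence.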
NPR1 antag cnf: hNpr1 antagonism, confirmation assay; Potency, µM (highest dose often 57.6 µM), for inactives: at the highest dose activity change, negative = inhibition, hits mostly inhibitors; hit rate 76% among 1,400; HEK293 hNpr1 cGMP GloSensor luminescence, ANP-stimulated; shares compounds with NPR1 antag; calls by dose curve; also: nearly all actives have a fitted effect of over 70% in size
NPR2 antag: hNpr2 antagonism, selectivity versus Npr1; Potency, µM (series often up to 57.6 µM), for inactives: at the highest dose activity change, negative = inhibition, usual class: inhibitors; HEK293 hNpr2 GloSensor cGMP luminescence, CNP-stimulated; hit rate 67% among 1,400; AID 1347046; shares compounds with NPR1 antag; calls by dose curve; also: nearly all actives have a fitted effect of over 70% in size
FLuc inh counter: counter-screen for Npr1 antagonists: firefly luciferase inhibitors | hit rate 0.7% among 1,400 | Potency, µM (top dose mostly 57.6 µM), for inactives: at the top dose activity change, negative = inhibition, most hits filed as inhibitors | shares compounds with NPR1 antag | purified FLuc enzyme, luminescence, Km substrate; also: 0% is about no effect
GloSensor ctrl: control cell line activity, Npr1 antagonist counter-screen. shares compounds with NPR1 antag. HEK293 GloSensor cGMP, SNP-stimulated, luminescence. Potency, µM (top dose mostly 57.6 µM), for inactives: top-dose activity change, negative = inhibition, usual class: inhibitors. hit rate 69% among 1,400. AID 1347051; calls by dose curve; also: % is scaled to controls: 0 for no effect and ±100 for the full control effect; nearly all actives have a fitted effect of over 70% in size
* marks the source's active call; other numbers are inactive results; i = inactive; ? = inconclusive; · = no result given; ! = a repeat was not active; [ ] = another dose, or the depositor's remark. Unless noted, calls follow the shape of the dose curve; as a rule, active = well fitted curve in the direction sought with a large enough effect; inconclusive = small, poorly fitted or top-dose-only effect, or another doubt; inactive = no such curve, though single readings can be large; an effect the other way counts as inactive or inconclusive. Potency is read from the fitted curve at half-maximal effect.

SMILES	NIH3T3 tox	HEK293 tox	SNCA expr inhib	NPR1 antag	HEK293 viab	Luciferase inh	NPR1 antag cnf	NPR2 antag	FLuc inh counter	GloSensor ctrl
O=C(N[C@H]1CO[C@H]2[C@@H]1OC[C@@H]2Nc1nccc(C2CCCC2)n1)c1ccccc1	-46.0%[174 µM]	63.1µM*	0.6%[87.6 µM]	28.2µM*	?	i	35.3µM*	35.3µM*	-7.0%[86.2 µM]	39.6µM*
O=C(c1nc2cccnc2n(Cc2ccccc2)c1=O)N1CCOCC1	0.8%	4.6%	29.1%	·	5.8%	·	·	·	·	·
O=C(Cc1ccc(F)cc1)N1CCN(c2cc(-c3ccc(Cl)cc3)[nH]n2)CC1	?	39.8µM*	-26.1%	?	-2.2%	i	?	?	0.9%	?
CCc1noc(-c2cn(C3CCN(C(=O)c4ccc(C(C)(C)C)cc4)C3)nn2)n1 (stereo not given)	?	?	-7.2%	15.8µM*	?	i	24.3µM*	?	-6.1%	27.3µM*
COc1ccc(C(=O)N2CCC3(CC2)NC(=O)N(c2cccc(F)c2)N3)cc1	?	?	2.9%	1.7%	-6.3%	i	·	·	·	·
CN(CCc1ccccc1)C(=O)CCC1CCN(c2cc(NC3CC3)ncn2)CC1	?	35.5µM*	?	11.2µM*	-10.2%	i	21.7µM*	21.7µM*	-13.6%	13.7µM*
COc1cccc(-c2cccc(C(=O)N3CCN(C(=O)Nc4ccccc4)CC3)c2)c1	?	?	4.6%	·	12.1%[12.5 µM]	·	·	·	·	·
COc1ccc(-c2noc([C@@H]3CCCN3Cc3ccccc3OC)n2)cn1	?	?	4.9%[87.6 µM]	-3.1%[70.6 µM]	-10.1%[87.6 µM]	i	·	·	·	·
Cc1cc(C)cc(-c2ccc(CN3CCCC3C(=O)Nc3ccc(F)cc3)cc2)c1 (stereo not given)	?	?	0.7%	·	-6.7%	·	·	·	·	·
O=C1N(Cc2cccnc2)C[C@H]2CN(Cc3ccc(C(F)(F)F)cc3)CCN12	?	?	-5.9%[87.6 µM]	10µM*	-5.9%[87.6 µM]	i	12.5µM*	17.7µM*	2.2%[86.2 µM]	12.5µM*
CNC(=O)c1cc(C2CC2)nc2c1c(C1CCCN(C(=O)c3ccc(C)cc3)C1)nn2C (stereo not given)	-26.8%	?	·	·	·	·	·	·	·	·
Cc1ccc(C(=O)N2CCC(Cc3nc(-c4ccccc4)no3)CC2)cn1	?	?	-10.8%	6.31µM*	-28.2%	i	4.85µM*	5.44µM*	23.2%	4.32µM*
COc1ccc(-c2ccccc2C(=O)N2CCC(NC(=O)c3ccc(Cl)cc3)CC2)nn1	-26.7%	?	·	·	·	·	·	·	·	·
COc1ccc(C(=O)N2CCC(Cc3nc(C(C)C)no3)CC2)cc1	?	?	?	?	5.2%	i	·	·	·	·
O=C(NC1CCCCC1)N1CCC(c2noc(-c3ccccc3)n2)C1 (stereo not given)	?	?	?	17.8µM*	-14.0%	i	27.3µM*	?	0.3%	27.3µM*
Cc1nc(C2CC23CCN(C(=O)Nc2ccc4c(c2)OCCO4)CC3)no1 (stereo not given)	-31.6%	-24.0%	99.5%	·	-8.6%	·	·	·	·	·
O=C(NCc1ccccc1Cl)c1cc2n(n1)CC(c1ccc(Cl)cc1)OC2 (stereo not given)	?	?	-21.3%	?	-0.8%	i	?	?	-1.6%	?
CCNC(=O)O[C@@H]1CO[C@H]2[C@@H]1OC[C@@H]2Nc1nccc(-c2ccc(-c3ccccc3)cc2)n1	?	10µM*	-20.6%	6.31µM*	-25.2%	i	6.85µM*	13.7µM*	0.4%	9.68µM*
O=C(c1ccc(-c2ncc3cnc(-c4cccc(F)c4)cn23)cc1)N1CCc2cccnc21	31.6µM*	10µM*	28.2µM*	17.8µM*	25.1µM*	i	14µM*	14µM*	-17.2%[86.2 µM]	17.7µM*
CO[C@H]1/C=C/[C@@](C)(O)/C=C/C(=O)O[C@H](C)[C@@H](C)CC/C=C/1C	·	·	·	·	-12.6%	·	·	·	·	·
O=C(NC1CC1)c1nc2cccnc2n(Cc2ccccc2)c1=O	-25.1%[138 µM]	-14.0%[172 µM]	8.0%[87.6 µM]	·	-6.5%[87.6 µM]	·	·	·	·	·
COc1cc(OC)cc(C(=O)N2CCCN(c3cc(-c4ccc(Br)cc4)[nH]n3)CC2)c1	31.6µM*	39.8µM*	?	11.2µM*	-18.9%	i	24.3µM*	21.7µM*	-1.7%	27.3µM*
CN(C)C(=O)c1cc2c(s1)CCC(C(=O)N1CCN(c3cccc(Cl)c3)CC1)C2 (stereo not given)	?	?	-4.0%	?	-24.0%	i	21.7µM*	19.3µM*	2.3%	15.3µM*
O=C(Cc1ccc(Br)cc1)N1CCCN(c2cc(-c3ccc(F)cc3)[nH]n2)CC1	?	?	3.0%	?	?	i	?	?	1.8%	27.3µM*
CCN(CC)C(=O)c1cc2c(s1)CCC(C(=O)Nc1ccc(OC)c(F)c1)C2 (stereo not given)	?	?	-29.5%	12.6µM*	-12.7%	i	24.3µM*	21.7µM*	-1.6%	24.3µM*
COc1ccc(-c2cc(N3CCN(C(=O)c4ccc(OC)cc4OC)CC3)n[nH]2)cc1	?	?	-16.1%	?	-2.9%	i	27.3µM*	21.7µM*	-1.4%	21.7µM*
CNC(=O)c1cc(C)nc2onc(C3CCN(C(=O)c4ccccc4F)CC3)c12	-21.6%	-12.3%	·	·	·	·	·	·	·	·
COc1cccc(CN2CCOC3(CCN(Cc4ccc5[nH]ccc5c4)CC3)C2=O)c1	?	?	-19.8%[87.6 µM]	-1.7%[70.6 µM]	-4.4%[87.6 µM]	i	·	·	·	·
CC(C)CCN1CCn2c(nnc2-c2cccnc2)C1	1.2%[138 µM]	i	-13.8%[87.6 µM]	0.0%[70.6 µM]	?	i	·	·	·	·
